From PubChem BioAssay (EPA / NIEHS)
Values joined by “and” are separate entries in the source; they are usually repeats but may differ in a detail not shown here. Equal entries are not always repeated. Records with an inconclusive call do not appear. Some structures have more than one record in an assay (separate samples or runs), and their calls can disagree. Active and inactive are the calls of the source. How the source made its calls, unless noted: active means hit-call score of the fitted dose curve at least 0.9, where 1 is the maximum; inactive means score below 0.9.

Key:
[1] = ATG_TAL_CIS: Attagene CIS-FACTORIAL HepG2 Assay for human TAL Basal Promoter (AID 2282966); details: HepG2 Attagene cis-factorial TAL promoter reporter; actives raise or lower the signal;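 further: background control endpoint measuring basal TAL promoter reporter mRNA not a specific factor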
Summary of the method: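 HepG2, transient MRTU transfection, 24 h compound exposure; RNA → oligo(dT) RT → PCR → 6-FAM primer extension → HpaI digest → CE fluorescence. Bidirectional curve fit vs DMSO. Background-control readout.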

[2] = ATG_VDRE_CIS: Attagene CIS-FACTORIAL HepG2 Assay for human Vitamin D Receptor Element (VDRE) (AID 2282968); details: HepG2 VDRE cis-reporter transcription, actives raise or lower the signal
Summary of the method: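 Transient MRTU transfection of HepG2, 24 h compound exposure. Readout: reporter transcripts via RT-PCR and capillary electrophoresis, fluorescence. Bidirectional fit vs DMSO.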

[3] = target: Nuclear receptor subfamily 1 group I member 3 (Homo sapiens) (UniProt Q14994); test: ATG_CAR_TRANS: Attagene TRANS-FACTORIAL HepG2 Assay for human Constitutive Androstane Receptor (CAR) (AID 2282969; active means hit-call score of the fitted dose curve at least 0.9, where 1 is the maximum;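 further: activators raise reporter mRNA above DMSO so AC50 marks induction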); details: HepG2 Attagene TRANS-FACTORIAL CAR reporter
Chain of Nuclear receptor subfamily 1 group I member 3 (Homo sapiens) (Q14994 whole entry, looked up, the tested form may be a part): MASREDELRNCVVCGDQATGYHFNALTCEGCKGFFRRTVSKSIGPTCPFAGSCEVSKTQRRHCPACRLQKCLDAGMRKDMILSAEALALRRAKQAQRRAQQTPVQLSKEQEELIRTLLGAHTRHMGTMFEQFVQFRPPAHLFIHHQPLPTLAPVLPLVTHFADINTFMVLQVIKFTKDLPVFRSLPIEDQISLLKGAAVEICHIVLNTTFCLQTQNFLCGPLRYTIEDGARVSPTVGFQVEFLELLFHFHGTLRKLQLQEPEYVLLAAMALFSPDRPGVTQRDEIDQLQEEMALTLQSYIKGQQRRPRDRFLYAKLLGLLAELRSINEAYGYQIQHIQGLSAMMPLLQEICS
Summary of the method: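 Transiently transfected HepG2, multiplex TRANS reporters (CAR-Gal4 chimera driving GAL4-UAS reporter). 24 h dosing. Readout: reporter transcript by RT-PCR + capillary electrophoresis, fluorescence intensity; positive direction vs DMSO.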

[4] = target: Estrogen receptor (Homo sapiens) (UniProt P03372); test: ATG_ERa_TRANS: Attagene TRANS-FACTORIAL HepG2 Assay for human Estrogen Receptor alpha (ERa) (AID 2282970; active means hit-call score of the fitted dose curve at least 0.9, where 1 is the maximum); details: HepG2 Attagene TRANS ERa GAL4 reporter, mRNA
Chain of Estrogen receptor (Homo sapiens) (P03372 whole entry, looked up, the tested form may be a part): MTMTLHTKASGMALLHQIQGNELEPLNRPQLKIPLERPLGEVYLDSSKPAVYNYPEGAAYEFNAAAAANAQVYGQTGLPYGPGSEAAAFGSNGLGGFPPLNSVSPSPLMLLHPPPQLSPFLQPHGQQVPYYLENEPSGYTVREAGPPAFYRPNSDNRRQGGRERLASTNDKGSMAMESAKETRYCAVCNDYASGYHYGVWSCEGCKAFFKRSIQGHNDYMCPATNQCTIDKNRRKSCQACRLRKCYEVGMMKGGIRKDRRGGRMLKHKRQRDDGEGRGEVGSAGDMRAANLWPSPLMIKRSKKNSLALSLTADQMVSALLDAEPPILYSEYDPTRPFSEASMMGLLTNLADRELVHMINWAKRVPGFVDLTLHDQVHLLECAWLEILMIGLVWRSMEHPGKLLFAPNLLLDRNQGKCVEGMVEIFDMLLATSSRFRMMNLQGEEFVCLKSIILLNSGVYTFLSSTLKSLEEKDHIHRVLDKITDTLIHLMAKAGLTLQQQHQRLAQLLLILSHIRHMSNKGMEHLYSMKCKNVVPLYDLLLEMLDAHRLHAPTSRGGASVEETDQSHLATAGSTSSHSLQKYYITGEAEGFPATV
Summary of the method: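 Reporter mRNA induction after 24 hours, detected by fluorescent RT-PCR and capillary electrophoresis, gives the read-out. Cells are HepG2 transiently transfected with GAL4-UAS reporter transcription units responding to chimeric NR-Gal4. Activity is taken as gain of signal over DMSO baseline.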

[5] = target: X-box-binding protein 1 (Homo sapiens) (UniProt P17861); test: ATG_Xbp1_CIS: Attagene CIS-FACTORIAL HepG2 Assay for human X-box Binding Protein 1 (XBP1) (AID 2282972); details: HepG2 XBP1 cis-element reporter, Attagene multiplex; actives raise or lower the signal
Chain of X-box-binding protein 1 (Homo sapiens) (P17861 whole entry, looked up): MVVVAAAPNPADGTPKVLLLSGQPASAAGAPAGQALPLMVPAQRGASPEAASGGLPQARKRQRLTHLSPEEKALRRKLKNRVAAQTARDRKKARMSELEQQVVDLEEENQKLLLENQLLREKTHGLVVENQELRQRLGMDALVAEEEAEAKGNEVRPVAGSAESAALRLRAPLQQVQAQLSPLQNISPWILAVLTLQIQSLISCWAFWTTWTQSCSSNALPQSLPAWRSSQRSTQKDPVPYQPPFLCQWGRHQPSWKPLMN
Summary of the method: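 Changes in reporter transcript abundance, read by RT-PCR and capillary electrophoresis, reflect endogenous transcription factor activity. Transfected HepG2 cells received compound for 24 hours; DMSO defined baseline for bidirectional analysis.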

[6] = target: Glucocorticoid receptor (Homo sapiens) (UniProt P04150); test: ATG_GR_TRANS: Attagene TRANS-FACTORIAL HepG2 Assay for human Glucocorticoid Receptor (GR) (AID 2282978; active means hit-call score of the fitted dose curve at least 0.9, where 1 is the maximum;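 further: activators score as hits since higher reporter transcript over DMSO is fitted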); details: HepG2 Attagene TRANS GR reporter, mRNA transcription
Chain of Glucocorticoid receptor (Homo sapiens) (P04150 whole entry, looked up, the tested form may be a part): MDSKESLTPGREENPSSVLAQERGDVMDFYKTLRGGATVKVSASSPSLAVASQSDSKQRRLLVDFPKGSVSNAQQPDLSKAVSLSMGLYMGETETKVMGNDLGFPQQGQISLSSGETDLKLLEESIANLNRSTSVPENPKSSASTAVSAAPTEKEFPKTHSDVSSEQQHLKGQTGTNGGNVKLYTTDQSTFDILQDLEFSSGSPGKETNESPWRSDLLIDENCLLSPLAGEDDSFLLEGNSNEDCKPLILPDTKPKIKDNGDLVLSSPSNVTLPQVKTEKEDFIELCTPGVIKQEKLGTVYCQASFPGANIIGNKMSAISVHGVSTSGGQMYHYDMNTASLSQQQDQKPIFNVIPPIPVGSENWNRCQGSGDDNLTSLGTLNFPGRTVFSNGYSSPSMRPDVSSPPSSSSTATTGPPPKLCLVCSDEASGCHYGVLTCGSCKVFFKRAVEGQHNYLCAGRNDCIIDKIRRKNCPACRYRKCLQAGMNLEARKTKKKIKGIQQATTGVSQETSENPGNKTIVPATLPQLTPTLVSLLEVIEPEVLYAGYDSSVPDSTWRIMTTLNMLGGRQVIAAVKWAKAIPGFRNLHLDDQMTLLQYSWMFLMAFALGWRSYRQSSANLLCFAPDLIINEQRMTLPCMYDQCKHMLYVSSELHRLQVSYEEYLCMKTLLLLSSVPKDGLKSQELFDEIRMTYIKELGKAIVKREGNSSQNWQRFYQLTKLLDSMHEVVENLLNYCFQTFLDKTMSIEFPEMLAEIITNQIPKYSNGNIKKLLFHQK
Summary of the method: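 Measurement of GAL4-UAS-driven reporter mRNA in human HepG2 liver cells 24 h post-dosing, using RT-PCR with fluorescent labelling and capillary electrophoresis; the transfected constructs report exogenous NR-GAL4 chimera activity, fitted upward against DMSO.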

[7] = target: Bile acid receptor (Homo sapiens) (UniProt Q96RI1); test: ATG_FXR_TRANS: Attagene TRANS-FACTORIAL HepG2 Assay for Farnesoid X Receptor (FXR) (AID 2282979; active means hit-call score of the fitted dose curve at least 0.9, where 1 is the maximum;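 further: hits raise reporter mRNA above DMSO so AC50 marks FXR activation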); details: HepG2 Attagene TRANS FXR-GAL4 reporter transcription
Chain of Bile acid receptor (Homo sapiens) (Q96RI1 whole entry, looked up, the tested form may be a part): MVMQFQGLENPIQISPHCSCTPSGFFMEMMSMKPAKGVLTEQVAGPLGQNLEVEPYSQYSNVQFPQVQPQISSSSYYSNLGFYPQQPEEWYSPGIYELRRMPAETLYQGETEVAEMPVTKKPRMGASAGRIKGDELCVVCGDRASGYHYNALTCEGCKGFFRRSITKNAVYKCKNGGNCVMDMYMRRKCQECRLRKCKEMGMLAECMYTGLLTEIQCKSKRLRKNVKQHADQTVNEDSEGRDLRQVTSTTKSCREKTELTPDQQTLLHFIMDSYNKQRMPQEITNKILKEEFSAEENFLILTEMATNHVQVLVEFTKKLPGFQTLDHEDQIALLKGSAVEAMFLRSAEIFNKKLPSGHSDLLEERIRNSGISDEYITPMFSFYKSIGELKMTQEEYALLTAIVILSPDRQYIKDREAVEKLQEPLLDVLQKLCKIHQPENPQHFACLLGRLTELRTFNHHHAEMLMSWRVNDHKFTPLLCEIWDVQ
Summary of the method: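 Read-out: fluorescent reporter transcripts quantified by capillary electrophoresis after RT-PCR of total RNA. Source cells were HepG2 transiently carrying chimeric NR-GAL4 plus GAL4-UAS reporter units, dosed 24 h. Activity fitted upward relative to DMSO baseline.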

[8] = target: Oxysterols receptor LXR-beta (Homo sapiens) (UniProt P55055); test: ATG_LXRb_TRANS: Attagene TRANS-FACTORIAL HepG2 Assay for human Liver X Receptor beta (LXRb) (AID 2282981; active means hit-call score of the fitted dose curve at least 0.9, where 1 is the maximum); details: HepG2 Attagene TRANS GAL4-LXRb reporter, mRNA
Chain of Oxysterols receptor LXR-beta (Homo sapiens) (P55055 whole entry, looked up, the tested form may be a part): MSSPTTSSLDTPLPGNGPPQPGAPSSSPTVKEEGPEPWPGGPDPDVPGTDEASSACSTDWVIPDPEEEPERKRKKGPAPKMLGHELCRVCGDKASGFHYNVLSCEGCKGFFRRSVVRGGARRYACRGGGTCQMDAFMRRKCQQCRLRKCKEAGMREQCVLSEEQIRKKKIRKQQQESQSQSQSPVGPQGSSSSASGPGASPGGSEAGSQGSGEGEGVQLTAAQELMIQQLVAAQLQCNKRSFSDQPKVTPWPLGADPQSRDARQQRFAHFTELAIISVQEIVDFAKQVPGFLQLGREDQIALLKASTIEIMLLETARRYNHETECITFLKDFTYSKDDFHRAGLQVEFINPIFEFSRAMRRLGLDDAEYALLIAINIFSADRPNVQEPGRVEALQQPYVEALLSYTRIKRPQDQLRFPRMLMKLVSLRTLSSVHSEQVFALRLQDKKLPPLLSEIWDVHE
Summary of the method: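 Readout: fluorescent reporter mRNA fragments resolved by capillary electrophoresis after RT-PCR. System: transiently transfected human HepG2, exogenous LXRb-Gal4 chimera driving GAL4-UAS reporter, 24 h dosing. Activity fitted upward against DMSO baseline.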

[9] = target: Hepatocyte nuclear factor 4-alpha (Homo sapiens) (UniProt P41235); test: ATG_HNF4a_TRANS: Attagene TRANS-FACTORIAL HepG2 Assay for human Hepatocyte Nuclear Factor 4 alpha (HNF4a) (AID 2282982; active means hit-call score of the fitted dose curve at least 0.9, where 1 is the maximum); details: HepG2 HNF4a transactivation reporter, mRNA readout
Chain of Hepatocyte nuclear factor 4-alpha (Homo sapiens) (P41235 whole entry, looked up): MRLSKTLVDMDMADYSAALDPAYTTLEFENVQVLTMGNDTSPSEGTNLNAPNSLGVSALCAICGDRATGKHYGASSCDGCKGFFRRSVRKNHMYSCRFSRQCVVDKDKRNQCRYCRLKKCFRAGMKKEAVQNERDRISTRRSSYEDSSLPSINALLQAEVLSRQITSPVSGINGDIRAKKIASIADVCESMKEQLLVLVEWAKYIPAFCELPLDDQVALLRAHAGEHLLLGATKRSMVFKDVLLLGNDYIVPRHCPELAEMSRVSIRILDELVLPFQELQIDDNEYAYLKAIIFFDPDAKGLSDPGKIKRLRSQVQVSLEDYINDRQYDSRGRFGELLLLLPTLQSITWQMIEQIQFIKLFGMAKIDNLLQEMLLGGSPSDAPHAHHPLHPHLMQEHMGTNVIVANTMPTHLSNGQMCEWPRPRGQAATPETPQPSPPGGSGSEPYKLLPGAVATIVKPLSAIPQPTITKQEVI
Summary of the method: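 Transient MRTU transfection of HepG2, 24 h dosing. Readout: reporter mRNA via RT-PCR + capillary electrophoresis, fluorescence; activity fit upward relative to DMSO control.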

[10] = ATG_M_06_TRANS: Attagene TRANS-FACTORIAL HepG2 Assay for M06 Transcription Factor (Internal Marker) (AID 2282983; active means hit-call score of the fitted dose curve at least 0.9, where 1 is the maximum); details: HepG2 Attagene TRANS M06 internal marker reporter
Summary of the method: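 Read-out: fluorescent reporter cDNA fragments resolved by capillary electrophoresis after RT-PCR and HpaI cut. Source cells were HepG2 carrying transfected multi-reporter GAL4 constructs, dosed 24 h. Increase over DMSO control analysed.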

[11] = ATG_M_32_TRANS: Attagene TRANS-FACTORIAL HepG2 Assay for M32 Transcription Factor (Internal Marker) (AID 2282984; active means hit-call score of the fitted dose curve at least 0.9, where 1 is the maximum;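 further: transcript level of a background control reporter unit measured by RT-PCR and capillary electrophoresis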); details: HepG2 Attagene TRANS M32 internal marker reporter
Summary of the method: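 Read-out: fluorescent reporter cDNA fragments resolved by capillary electrophoresis after RT-PCR of total RNA. Transfected HepG2 cells were exposed to chemical for 24 h. Activity scored in the positive direction relative to DMSO.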

[12] = target: Transcriptional activator Myb (Homo sapiens) (UniProt P10242); test: ATG_Myb_CIS: Attagene CIS-FACTORIAL HepG2 Assay for human Myeloblastosis (Myb) Proto-Oncogene Transcription Factor (AID 2282986); details: HepG2 Attagene CIS-FACTORIAL Myb reporter transcription; actives raise or lower the signal
Chain of Transcriptional activator Myb (Homo sapiens) (P10242 whole entry, looked up): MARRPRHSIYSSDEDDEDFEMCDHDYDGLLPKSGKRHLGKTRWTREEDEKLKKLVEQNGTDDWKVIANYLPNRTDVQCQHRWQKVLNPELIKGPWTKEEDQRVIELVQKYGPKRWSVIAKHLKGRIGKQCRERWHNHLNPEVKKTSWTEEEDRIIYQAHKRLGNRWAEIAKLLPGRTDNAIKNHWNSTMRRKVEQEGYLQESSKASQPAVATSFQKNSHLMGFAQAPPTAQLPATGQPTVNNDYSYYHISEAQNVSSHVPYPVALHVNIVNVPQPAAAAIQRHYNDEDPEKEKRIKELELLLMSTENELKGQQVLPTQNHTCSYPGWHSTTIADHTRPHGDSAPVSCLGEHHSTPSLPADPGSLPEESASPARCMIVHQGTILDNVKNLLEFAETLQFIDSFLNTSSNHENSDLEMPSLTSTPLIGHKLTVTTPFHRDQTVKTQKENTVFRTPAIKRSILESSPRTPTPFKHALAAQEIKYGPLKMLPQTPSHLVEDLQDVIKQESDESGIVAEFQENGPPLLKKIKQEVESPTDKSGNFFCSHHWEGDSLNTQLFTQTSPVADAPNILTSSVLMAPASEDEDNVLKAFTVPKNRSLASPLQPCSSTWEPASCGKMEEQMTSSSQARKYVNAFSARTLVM
Summary of the method: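 Fluorescence signals from capillary electrophoresis of RT-PCR-amplified reporter cDNA give the read-out. Cells: HepG2 transfected with multiple cis-regulated reporter units. Exposure lasts 24 hours; DMSO defines baseline for gain or loss of signal.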

[13] = target: Nuclear respiratory factor 1 (Homo sapiens) (UniProt Q16656); test: ATG_NRF1_CIS: Attagene CIS-FACTORIAL HepG2 Assay for human Nuclear Respiratory Factor 1 (NRF1) Orphan Gene (AID 2282987); details: HepG2 NRF1 cis-element reporter, Attagene multiplex; actives raise or lower the signal
Chain of Nuclear respiratory factor 1 (Homo sapiens) (Q16656 whole entry, looked up): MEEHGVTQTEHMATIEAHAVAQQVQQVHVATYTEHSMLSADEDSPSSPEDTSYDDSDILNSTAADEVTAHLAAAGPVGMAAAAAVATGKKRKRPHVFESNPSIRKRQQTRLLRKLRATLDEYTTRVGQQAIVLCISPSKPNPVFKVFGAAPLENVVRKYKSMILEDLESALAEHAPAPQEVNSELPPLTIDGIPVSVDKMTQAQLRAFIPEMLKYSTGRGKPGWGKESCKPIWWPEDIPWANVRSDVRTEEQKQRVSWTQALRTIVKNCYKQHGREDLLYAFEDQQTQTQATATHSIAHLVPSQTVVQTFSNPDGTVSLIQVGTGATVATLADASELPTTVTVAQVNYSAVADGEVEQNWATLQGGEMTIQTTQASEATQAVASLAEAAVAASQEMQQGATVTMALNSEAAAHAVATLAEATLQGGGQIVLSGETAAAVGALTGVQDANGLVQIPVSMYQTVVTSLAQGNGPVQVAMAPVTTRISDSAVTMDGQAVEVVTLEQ
Summary of the method: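 Transcriptional reporter readout, one component of a 52-endpoint multiplexed HepG2 panel. Exposure 24 h; mRNA detected via RT-PCR and fluorescent capillary electrophoresis; fitting in both directions against DMSO.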

[14] = ATG_NFI_CIS: Attagene CIS-FACTORIAL HepG2 Assay for human Nuclear Factor I (NFI) (AID 2282989); details: HepG2 cis-regulatory reporter, NFI response element transcription; actives raise or lower the signal
Summary of the method: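 Cells: human liver HepG2, transiently transfected with promoter-regulated reporter transcription units. Exposure 24 h. Detection: fluorescent RT-PCR products separated by capillary electrophoresis, normalised to DMSO negative control.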

[15] = ATG_TGFb_CIS: Attagene CIS-FACTORIAL HepG2 Assay for human Transforming Growth Factor (TGF) (AID 2282967); details: HepG2 Attagene CIS TGFb reporter, mRNA transcription; actives raise or lower the signal
Summary of the method: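 Bidirectional fitting relative to DMSO gave the endpoint. Underlying data: reporter mRNA from HepG2 cells carrying transiently transfected cis-regulated reporter constructs, harvested 24 h after dosing and analyzed by RT-PCR and capillary electrophoresis.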

[16] = ATG_M_19_TRANS: Attagene TRANS-FACTORIAL HepG2 Assay for M19 Transcription Factor (Internal Marker) (AID 2282974; active means hit-call score of the fitted dose curve at least 0.9, where 1 is the maximum); details: HepG2 Attagene TRANS-FACTORIAL M19 internal marker reporter
Summary of the method: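 Measured here: internal-marker reporter transcript from HepG2 cells transfected with MRTUs, harvested at 24 h. cDNA PCR products were 6-FAM labelled by primer extension, cut with HpaI for 2 h at 37 C, and resolved by CE.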

[17] = ATG_Hpa5_TRANS: Attagene TRANS-FACTORIAL HepG2 Assay for human GAL4-Hpa5 Hepatocyte Transcription Factor Basal Promoter (AID 2282975; active means hit-call score of the fitted dose curve at least 0.9, where 1 is the maximum;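 further: hits are increases in reporter mRNA over DMSO baseline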); details: HepG2 Attagene GAL4-Hpa5 transcription reporter
Summary of the method: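 Gain-of-signal versus DMSO is fitted for reporter mRNA quantified by RT-PCR and capillary electrophoresis after 24 h exposure. This endpoint is an internal background marker in transiently transfected HepG2 cells carrying GAL4-UAS reporter units.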

[18] = ATG_GAL4_TRANS: Attagene TRANS-FACTORIAL HepG2 Assay for GAL4 (Internal Marker) (AID 2282976; active means hit-call score of the fitted dose curve at least 0.9, where 1 is the maximum); details: HepG2 Attagene TRANS GAL4 internal marker reporter
Summary of the method: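 RT-PCR/capillary electrophoresis readout of reporter mRNA. HepG2, transient MRTU transfection (GAL4-UAS reporters), 24 h compound exposure. Background-control endpoint, positive direction vs DMSO baseline.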

With `Oc1c(Cl)c(Cl)c(Cl)c(Cl)c1Cl` the AC50 [1] was 26.4 µM (active), the outcome [1] was “inactive” and the AC50 [2] was 25.5 µM (active) and 8.06 µM (active) and 8.47 µM (active). For the same molecule, the outcome [3] was “inactive”, the outcome [4] was “inactive” and the AC50 [5] was 29.5 µM (active) and 19 µM (active) and 74.2 µM (active). The outcome [6] was “inactive”, the outcome [7] was “inactive” and the outcome [8] was “inactive”. The outcome [9] was “inactive”, the outcome [10] was “inactive” and the outcome [11] was “inactive”. For the same molecule, the outcome [12] was “inactive”, the AC50 [13] was 12.5 µM (active) and 25.7 µM (active) and the outcome [13] was “inactive”. The AC50 [14] was 27.4 µM (active) and 51 µM (active) and the outcome [14] was “inactive”.

In the case of `CCC(C)(CC)c1cc(NC(=O)c2c(OC)cccc2OC)on1`, the outcome [1] is reported as “inactive”, the outcome [15] is reported as “inactive” and the AC50 [2] is reported as 0.977 µM (active). For the same molecule, the outcome [5] was “inactive”, the outcome [16] was “inactive” and the outcome [17] was “inactive”. For the same molecule, the outcome [9] was “inactive”, the outcome [11] was “inactive” and the outcome [12] was “inactive”. For the same molecule, the outcome [13] was “inactive” and the outcome [14] was “inactive”.

In the case of `CCCCCCCCCC[N+](C)(C)CCCCCCCCCC`, the outcome [1] is reported as “inactive”, the outcome [15] is reported as “inactive” and the AC50 [2] is reported as 8.67 µM (active). For the same molecule, the outcome [4] was “inactive”, the outcome [5] was “inactive” and the outcome [7] was “inactive”. The outcome [8] was “inactive”, the outcome [9] was “inactive” and the outcome [10] was “inactive”. For the same molecule, the outcome [11] was “inactive”, the outcome [12] was “inactive” and the AC50 [13] was 100 µM (active). For the same molecule, the outcome [14] was “inactive”.

For `Cc1cc(O)ccc1Cl`, the outcome [1] was “inactive”, the outcome [15] was “inactive” and the outcome [2] was “inactive”. The AC50 [4] was 40.4 µM (active), the outcome [5] was “inactive” and the outcome [16] was “inactive”. The outcome [6] was “inactive”, the outcome [7] was “inactive” and the outcome [9] was “inactive”. For the same molecule, the outcome [10] was “inactive”, the outcome [12] was “inactive” and the outcome [13] was “inactive”. For the same molecule, the outcome [14] was “inactive”.

In the case of `CC#Cc1cc(C)nc(Nc2ccccc2)n1`, the outcome [1] is reported as “inactive”, the outcome [15] is reported as “inactive” and the AC50 [2] is reported as 65.6 µM (active). The outcome [5] was “inactive”, the outcome [6] was “inactive” and the outcome [8] was “inactive”. For the same molecule, the outcome [10] was “inactive”, the outcome [11] was “inactive” and the outcome [12] was “inactive”. The outcome [13] was “inactive” and the outcome [14] was “inactive”.

For `Sc1ccccc1`, the outcome [1] was “inactive”, the AC50 [2] was 27.1 µM (active) and the outcome [2] was “inactive”. The outcome [3] was “inactive”, the AC50 [4] was 27.1 µM (active) and 42.2 µM (active) and the outcome [5] was “inactive”. The outcome [16] was “inactive”, the outcome [18] was “inactive” and the outcome [6] was “inactive”. The outcome [8] was “inactive”, the outcome [10] was “inactive” and the outcome [11] was “inactive”. The outcome [12] was “inactive”, the outcome [13] was “inactive” and the outcome [14] was “inactive”.

In the case of `ClC(Cl)=C(c1ccc(Cl)cc1)c1ccc(Cl)cc1`, the outcome [1] is reported as “inactive”, the outcome [15] is reported as “inactive” and the AC50 [2] is reported as 100 µM (active). For the same molecule, the outcome [2] was “inactive”, the outcome [3] was “inactive” and the AC50 [4] was 12.2 µM (active) and 4.03 µM (active) and 3.46 µM (active). The outcome [4] was “inactive”, the AC50 [5] was 150 µM (active) and the outcome [5] was “inactive”. For the same molecule, the outcome [16] was “inactive”, the outcome [6] was “inactive” and the outcome [7] was “inactive”. For the same molecule, the outcome [8] was “inactive”, the outcome [10] was “inactive” and the outcome [11] was “inactive”. The outcome [12] was “inactive”, the AC50 [13] was 61.1 µM (active) and 100 µM (active) and the outcome [13] was “inactive”. For the same molecule, the AC50 [14] was 100 µM (active) and 114 µM (active) and 152 µM (active).
